# About 7,900 targets were measured; listed, in parts, are those with a hit and a random draw of the rest. About 0.6% of all pairs of compound and target were hits. Unmarked numbers belong to inactive results.
# Key:
# Test in all cases: log2 fold change, soluble protein after heating vs DMSO (PISA); higher = thermal stabilisation; K562 cells, 10 uM, 30 min; active = over 0.2 and 3.5 SD of the protein, either way, in both replicates (recomputed)
# saracatinib = compound: CN1CCN(CCOc2cc(OC3CCOCC3)c3c(Nc4c(Cl)ccc5c4OCO5)ncnc3c2)CC1 [saracatinib]
# In short: (§1)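 K562 cells at 2×10^6 cells/mL were exposed to 10 μM compound for 30 min, then aliquots were heated for 3 min across 48°C-58°C, pooled, and extracted in PBS containing 0.5% NP-40 at 4°C. The supernatant after 21,000xg for 90 min was taken as soluble protein and measured by TMTpro 16plex LC-MS/MS with channel sums equalised. Thermal stability is reported relative to control samples, with values from duplicates. Fold changes are given on a log2 scale.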
# sotrastaurin = compound: CN1CCN(c2nc(C3=C(c4c[nH]c5ccccc45)C(=O)NC3=O)c3ccccc3n2)CC1 [sotrastaurin]
# In short: as §1
# alvocidib = compound: CN1CC[C@H](c2c(O)cc(O)c3c(=O)cc(-c4ccccc4Cl)oc23)[C@H](O)C1 [alvocidib]
# In short: as §1
# Tubastatin A = compound: CN1CCc2c(c3ccccc3n2Cc2ccc(C(=O)NO)cc2)C1 [Tubastatin A]
# In short: as §1
# [1] = compound: CNC(=O)C1=CC=CC=C1NC2=NC(=NC=C2Cl)NC3=C(C=C(C=C3)N4CCOCC4)OC
# In short: as §1
# defactinib = compound: CNC(=O)c1ccc(Nc2ncc(C(F)(F)F)c(NCc3nccnc3N(C)S(C)(=O)=O)n2)cc1 [defactinib]
# In short: as §1
# rucaparib = compound: CNCc1ccc(-c2[nH]c3cc(F)cc4c3c2CCNC4=O)cc1 [rucaparib]
# In short: as §1
# [2] = compound: CNc1nc(-c2ccc3c(N)n[nH]c3c2)cc(N2C[C@@H](C(=O)NC3CCCCC3)CC[C@H]2C)n1
# In short: as §1
# encorafenib = compound: COC(=O)N[C@@H](C)CNc1nccc(-c2cn(C(C)C)nc2-c2cc(Cl)cc(NS(C)(=O)=O)c2F)n1 [encorafenib]
# In short: as §1
# [3] = compound: COC(=O)[C@H](CCSC)NC(=O)C1=C(C=C(C=C1)NC[C@H](CS)N)C2=CC=CC=C2
# In short: as §1
# UniProt Q10472, sequence (Q10472 whole entry, looked up): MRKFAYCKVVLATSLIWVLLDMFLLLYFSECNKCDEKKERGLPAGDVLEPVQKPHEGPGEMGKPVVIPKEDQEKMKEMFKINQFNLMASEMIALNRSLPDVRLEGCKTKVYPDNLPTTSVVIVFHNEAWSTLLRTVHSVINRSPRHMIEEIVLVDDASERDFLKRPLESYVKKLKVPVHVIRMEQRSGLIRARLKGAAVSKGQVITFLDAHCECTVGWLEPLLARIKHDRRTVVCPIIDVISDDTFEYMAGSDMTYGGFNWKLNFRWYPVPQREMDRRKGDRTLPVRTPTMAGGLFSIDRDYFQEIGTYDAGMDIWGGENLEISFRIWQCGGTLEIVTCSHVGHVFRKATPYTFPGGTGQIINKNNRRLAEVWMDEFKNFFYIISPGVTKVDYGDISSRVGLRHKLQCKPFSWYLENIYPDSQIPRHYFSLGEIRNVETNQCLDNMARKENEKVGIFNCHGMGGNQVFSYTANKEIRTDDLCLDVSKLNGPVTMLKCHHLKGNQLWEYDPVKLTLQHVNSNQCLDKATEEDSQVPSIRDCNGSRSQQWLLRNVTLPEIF
# UniProt P49448, sequence (P49448 whole entry, looked up): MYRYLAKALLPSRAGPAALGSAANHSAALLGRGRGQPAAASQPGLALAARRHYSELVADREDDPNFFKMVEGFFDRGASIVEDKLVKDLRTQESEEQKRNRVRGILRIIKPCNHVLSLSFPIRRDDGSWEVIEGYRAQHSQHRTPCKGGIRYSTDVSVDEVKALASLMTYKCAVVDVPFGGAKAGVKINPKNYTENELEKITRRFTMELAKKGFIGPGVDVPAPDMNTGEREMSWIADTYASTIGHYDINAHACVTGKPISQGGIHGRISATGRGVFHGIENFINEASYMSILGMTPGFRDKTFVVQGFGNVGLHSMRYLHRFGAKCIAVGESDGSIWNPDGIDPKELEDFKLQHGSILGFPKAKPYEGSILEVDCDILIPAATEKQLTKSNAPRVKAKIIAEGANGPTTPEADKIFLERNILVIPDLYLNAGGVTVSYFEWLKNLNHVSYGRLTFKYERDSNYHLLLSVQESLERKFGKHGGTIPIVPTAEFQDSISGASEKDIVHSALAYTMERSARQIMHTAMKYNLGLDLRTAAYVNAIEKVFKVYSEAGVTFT
# UniProt O95363, sequence (O95363 whole entry, looked up): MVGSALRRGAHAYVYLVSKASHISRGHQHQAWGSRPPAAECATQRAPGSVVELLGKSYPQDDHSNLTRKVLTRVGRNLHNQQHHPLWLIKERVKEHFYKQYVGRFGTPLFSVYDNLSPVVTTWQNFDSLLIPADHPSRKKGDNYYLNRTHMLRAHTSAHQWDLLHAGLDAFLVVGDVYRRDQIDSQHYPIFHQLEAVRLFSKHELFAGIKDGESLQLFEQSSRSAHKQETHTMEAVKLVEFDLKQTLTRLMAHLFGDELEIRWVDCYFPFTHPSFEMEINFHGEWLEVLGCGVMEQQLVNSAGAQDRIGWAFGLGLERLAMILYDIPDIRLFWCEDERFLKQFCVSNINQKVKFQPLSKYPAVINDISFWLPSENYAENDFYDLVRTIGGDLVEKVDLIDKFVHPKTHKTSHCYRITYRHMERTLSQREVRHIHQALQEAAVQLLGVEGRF
# UniProt Q6P3S6, sequence (Q6P3S6 whole entry, looked up): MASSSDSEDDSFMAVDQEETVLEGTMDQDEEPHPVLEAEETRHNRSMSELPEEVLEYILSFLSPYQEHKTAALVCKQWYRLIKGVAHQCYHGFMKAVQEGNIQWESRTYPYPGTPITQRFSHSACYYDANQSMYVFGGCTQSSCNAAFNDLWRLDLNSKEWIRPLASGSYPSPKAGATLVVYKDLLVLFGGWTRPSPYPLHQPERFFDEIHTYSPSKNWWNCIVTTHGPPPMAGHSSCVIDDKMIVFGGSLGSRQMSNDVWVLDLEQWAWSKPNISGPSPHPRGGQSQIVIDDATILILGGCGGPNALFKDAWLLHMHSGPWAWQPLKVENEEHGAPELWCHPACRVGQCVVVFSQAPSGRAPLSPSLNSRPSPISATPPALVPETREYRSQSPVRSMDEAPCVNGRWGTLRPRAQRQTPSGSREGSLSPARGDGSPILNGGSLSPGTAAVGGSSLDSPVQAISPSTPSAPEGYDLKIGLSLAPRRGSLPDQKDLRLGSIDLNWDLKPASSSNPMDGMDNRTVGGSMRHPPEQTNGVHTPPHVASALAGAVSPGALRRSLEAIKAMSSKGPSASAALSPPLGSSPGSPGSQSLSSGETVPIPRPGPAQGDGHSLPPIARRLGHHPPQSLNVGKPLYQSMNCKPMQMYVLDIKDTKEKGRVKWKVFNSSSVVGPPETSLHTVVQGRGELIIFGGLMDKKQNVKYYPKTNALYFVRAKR
# UniProt Q9H6D7, sequence (Q9H6D7 whole entry, looked up): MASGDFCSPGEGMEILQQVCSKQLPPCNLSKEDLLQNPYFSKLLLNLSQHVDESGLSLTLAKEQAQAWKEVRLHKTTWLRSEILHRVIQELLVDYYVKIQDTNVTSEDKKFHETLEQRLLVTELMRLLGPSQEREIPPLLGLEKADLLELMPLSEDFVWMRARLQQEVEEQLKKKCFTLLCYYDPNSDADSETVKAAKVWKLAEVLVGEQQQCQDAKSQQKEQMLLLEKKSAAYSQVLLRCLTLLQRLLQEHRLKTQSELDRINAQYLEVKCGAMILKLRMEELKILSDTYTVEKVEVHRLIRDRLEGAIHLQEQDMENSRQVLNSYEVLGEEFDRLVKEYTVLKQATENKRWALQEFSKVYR
# UniProt P0CL80, sequence (P0CL80 whole entry, looked up): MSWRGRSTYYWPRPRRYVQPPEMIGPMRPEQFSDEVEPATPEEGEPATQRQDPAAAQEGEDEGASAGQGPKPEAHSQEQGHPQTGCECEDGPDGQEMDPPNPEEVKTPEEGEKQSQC
# UniProt Q9Y692, sequence (Q9Y692 whole entry, looked up): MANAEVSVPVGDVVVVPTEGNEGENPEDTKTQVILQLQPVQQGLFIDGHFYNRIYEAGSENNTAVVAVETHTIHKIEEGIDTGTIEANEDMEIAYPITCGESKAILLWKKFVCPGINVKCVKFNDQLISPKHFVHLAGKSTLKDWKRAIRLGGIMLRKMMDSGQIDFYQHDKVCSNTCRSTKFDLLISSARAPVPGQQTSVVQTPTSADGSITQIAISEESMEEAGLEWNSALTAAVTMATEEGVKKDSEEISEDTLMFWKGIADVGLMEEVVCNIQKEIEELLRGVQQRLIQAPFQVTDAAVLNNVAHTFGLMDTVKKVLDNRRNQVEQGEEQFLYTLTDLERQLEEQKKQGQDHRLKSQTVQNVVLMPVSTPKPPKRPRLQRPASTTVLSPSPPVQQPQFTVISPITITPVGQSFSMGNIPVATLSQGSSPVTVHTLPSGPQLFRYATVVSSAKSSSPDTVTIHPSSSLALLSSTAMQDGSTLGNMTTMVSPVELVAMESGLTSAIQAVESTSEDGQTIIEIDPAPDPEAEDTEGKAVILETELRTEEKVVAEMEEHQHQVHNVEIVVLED
# UniProt Q5SSJ5, sequence (Q5SSJ5 whole entry, looked up): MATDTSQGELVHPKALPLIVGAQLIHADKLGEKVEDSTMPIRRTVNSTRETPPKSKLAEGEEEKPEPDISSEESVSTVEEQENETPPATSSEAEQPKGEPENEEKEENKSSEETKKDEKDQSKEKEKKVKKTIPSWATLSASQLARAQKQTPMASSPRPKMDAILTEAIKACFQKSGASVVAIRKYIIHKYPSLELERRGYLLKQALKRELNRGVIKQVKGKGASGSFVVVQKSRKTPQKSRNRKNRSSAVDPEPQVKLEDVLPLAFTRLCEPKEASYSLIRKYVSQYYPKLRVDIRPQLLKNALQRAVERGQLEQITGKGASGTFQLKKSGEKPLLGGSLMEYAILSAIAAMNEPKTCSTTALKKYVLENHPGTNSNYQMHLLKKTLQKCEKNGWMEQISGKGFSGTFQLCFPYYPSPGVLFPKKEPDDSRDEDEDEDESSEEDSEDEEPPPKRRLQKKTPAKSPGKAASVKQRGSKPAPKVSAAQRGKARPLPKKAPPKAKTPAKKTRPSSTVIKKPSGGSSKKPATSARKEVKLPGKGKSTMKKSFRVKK
# UniProt P05114, sequence (P05114 whole entry, looked up): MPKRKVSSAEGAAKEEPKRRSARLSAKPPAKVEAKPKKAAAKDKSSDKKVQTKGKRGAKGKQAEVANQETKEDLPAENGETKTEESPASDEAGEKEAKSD
# UniProt P15976, sequence (P15976 whole entry, looked up): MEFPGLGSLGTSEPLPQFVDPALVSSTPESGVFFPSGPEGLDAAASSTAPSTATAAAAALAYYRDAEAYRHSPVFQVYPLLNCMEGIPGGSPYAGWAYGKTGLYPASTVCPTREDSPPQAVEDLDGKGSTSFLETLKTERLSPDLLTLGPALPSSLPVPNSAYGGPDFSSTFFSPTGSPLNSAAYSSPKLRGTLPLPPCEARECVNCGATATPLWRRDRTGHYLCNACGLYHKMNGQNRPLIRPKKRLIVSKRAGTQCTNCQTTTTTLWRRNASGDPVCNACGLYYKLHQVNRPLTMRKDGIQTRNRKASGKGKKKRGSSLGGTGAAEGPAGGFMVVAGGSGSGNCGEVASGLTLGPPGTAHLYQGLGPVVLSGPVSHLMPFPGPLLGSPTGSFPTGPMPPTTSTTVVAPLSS
# UniProt Q70Z53, sequence (Q70Z53 whole entry, looked up): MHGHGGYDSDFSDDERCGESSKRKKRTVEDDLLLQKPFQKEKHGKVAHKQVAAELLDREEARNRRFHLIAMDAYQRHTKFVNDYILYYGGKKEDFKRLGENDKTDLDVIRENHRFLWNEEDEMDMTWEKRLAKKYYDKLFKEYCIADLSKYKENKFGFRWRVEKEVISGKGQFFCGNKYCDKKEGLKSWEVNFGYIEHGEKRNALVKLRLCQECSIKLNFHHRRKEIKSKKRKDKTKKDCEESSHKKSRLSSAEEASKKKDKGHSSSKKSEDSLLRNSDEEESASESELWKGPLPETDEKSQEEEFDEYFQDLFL
# UniProt P09211, sequence (P09211 whole entry, looked up): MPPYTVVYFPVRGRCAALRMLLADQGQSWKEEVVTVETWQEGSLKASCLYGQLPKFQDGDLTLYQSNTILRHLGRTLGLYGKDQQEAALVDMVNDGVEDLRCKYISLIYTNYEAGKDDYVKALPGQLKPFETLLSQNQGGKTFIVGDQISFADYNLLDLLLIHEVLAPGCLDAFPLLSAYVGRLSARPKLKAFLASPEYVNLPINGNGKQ
Target,log2 fold change (saracatinib),log2 fold change (sotrastaurin),log2 fold change (alvocidib),log2 fold change (Tubastatin A),log2 fold change [1],log2 fold change (defactinib),log2 fold change (rucaparib),log2 fold change [2],log2 fold change (encorafenib),log2 fold change [3]
GHDC (UniProt Q8N2G8),0.003,0.085,-0.029,-0.032,0.014,-0.033,0.006,-0.007,0.001,0.02
GABARAPL2 (UniProt P60520),0.021,0.047,-0.008,0.045,0.011,-0.019,-0.111,-0.013,-0.02,-0.009
FUCA2 (UniProt Q9BTY2),-0.013,-0.021,-0.003,-0.026,0.028,-0.045,-0.139,0.003,0.012,0.038
GNAI3 (UniProt P08754),0.063,-0.011,-0.02,0.046,0.093,-0.041,-0.009,0.025,-0.004,-0.003
FAM91A1 (UniProt Q658Y4),0.055,-0.049,-0.037,0.005,0.059,0,-0.015,0.002,0.05,-0.025
HP1BP3 (UniProt Q5SSJ5),-0.045,-0.071,0.039,0.06,-0.045,0.227,-0.041,-0.001,0.075,-0.098
GATA1 (UniProt P15976),0.097,-0.042,0.128,-0.049,0.104,0.088,0.086,-0.014,0.054,0
GBF1 (UniProt Q92538),-0.055,-0.103,-0.023,0.034,-0.024,-0.031,0.044,0.059,0.104,-0.015
IGF2BP2 (UniProt Q9Y6M1),-0.122,-0.035,0.209,0.168,0.044,0.147,0.446,0.145,0.106,-0.066
GSTP1 (UniProt P09211),-0.011,0.053,-0.051,-0.015,-0.001,-0.033,-0.046,0.02,-0.007,0.027
FARS2 (UniProt O95363),-0.026,-0.003,-0.158,-0.045,0.075,-0.023,-0.026,0.074,0.026,-0.054
GAGE12F (UniProt P0CL80),0.007,0.053,0.052,0.009,-0.081,0.095,0.033,-0.051,-0.031,-0.02
HMGCR isoform 3 (UniProt P04035),0.002,-0.287,-0.021,0.33 (active),-0.133,-0.004,-0.208,-0.024,0.094,0.146
HEXB (UniProt P07686),0,0.029,-0.004,-0.101,0.017,-0.002,-0.078,-0.033,0.01,-0.001
H1FX (UniProt Q92522),-0.054,-0.237,0.381,0.093,0.041,0.336,0.219,0.102,0.121,0.013
ICAM1 (UniProt P05362),0.035,0.07,-0.004,-0.03,-0.073,-0.026,0.049,0.099,-0.004,0.043
GLCCI1 (UniProt Q86VQ1),-0.017,-0.016,0.002,0.082,-0.057,-0.072,0.087,-0.063,0.026,-0.051
GALC (UniProt P54803),0.033,0.047,-0.03,-0.028,-0.003,0.017,-0.091,-0.015,0.024,-0.005
FBXO42 (UniProt Q6P3S6),-0.032,0.051,-0.107,0,-0.067,-0.165,-0.073,0.139,0.03,0.012
HSPA8 (UniProt E9PK54),-0.058,-0.054,0.332,-0.003,0.072,-0.012,-0.287,-0.033,0.051,0.048
FRA10AC1 isoform 3 (UniProt Q70Z53),0.125,0.133,0.132,-0.023,-0.01,0,-0.035,-0.196,-0.103,-0.067
GLB1 (UniProt P16278),-0.011,0.059,-0.018,-0.032,0.034,0.004,0,0.002,0.003,0.036
GALNT4 (UniProt Q8N4A0),-0.088,-0.029,-0.033,0.046,-0.063,0.016,-0.079,-0.138,0.04,-0.013
HAUS4 (UniProt Q9H6D7),0.466,-0.194,0.035,0.044,0.195,0.019,0.337,0.044,0.194,-0.03
GMEB1 (UniProt Q9Y692),-0.055,-0.06,-0.123,-0.022,0.028,-0.06,-0.047,-0.051,0.043,-0.003
H3-3A (UniProt P84243),-0.094,-0.356,-0.063,0.203,0.002,0,0.031,0.189,0.034,0.102
GID4 (UniProt Q8IVV7),0.04,-0.091,-0.006,0.015,-0.038,0.032,0.032,-0.079,-0.072,0.139
GALNT1 (UniProt Q10472),-0.026,0.03,-0.005,0.064,0.039,-0.046,0.008,-0.047,-0.037,-0.005
HMGN1 (UniProt P05114),0.024,0.068,0.149,-0.087,0.03,0.09,0.043,-0.064,-0.01,0.011
GLUD2 (UniProt P49448),0.305 (active),0.056,-0.017,-0.016,0.051,0.008,0.003,0.178,-0.117,-0.042
